According to the OligoGym collection:
Further: reference of the scale not given here.

Each sequence was assayed against NEUROD6 (assay: pooled miR-30 sensor sort-seq; sequence = guide strand). Settings: shRNA.
TTTAATTCATCTTGCATTGTGA was tested, and the sensor-assay potency score (higher = more potent) was -0.0595. Work on TTGTCTTAATTAGACAGGGGAG yielded a sensor-assay potency score (higher = more potent) of -1.08. Sequence AATAGTTGAAACACACTTCAGA has a sensor-assay potency score (higher = more potent) of -0.228. TTAAGTTGTCCAGAGCGTCGTT was tested, and the sensor-assay potency score (higher = more potent) was -0.144. TTTGTTGTCTTTTTTTTCCTAA showed a sensor-assay potency score (higher = more potent) of -0.154. TCAGAAACTAGTAAACACCTTA gave a sensor-assay potency score (higher = more potent) of 0.248.

Each sequence was assayed against NF1 in the same assay as above. Settings: shRNA.
TACTAAGAAAGTAACAACGTGG was tested, and the sensor-assay potency score (higher = more potent) was 0.245. Sequence TTGTAGGACAATCAGATGCTAT has a sensor-assay potency score (higher = more potent) of -0.838. With TAACTGATGAAGAACCAGCAGA the sensor-assay potency score (higher = more potent) was -0.956. In the case of TATTACTGTAGCTTCTATCAGA, the sensor-assay potency score (higher = more potent) is reported as -0.358. In the case of TATTCTACCATCTTATTCCTAA, the sensor-assay potency score (higher = more potent) is reported as -0.177. TAAAATAGCAATATCATCCCAC showed a sensor-assay potency score (higher = more potent) of 0.315. With TAGCAGTAACTCTTTGTCGTTT the sensor-assay potency score (higher = more potent) was -0.737. In the case of TTTGTAGATAGGTAGCACCATA, the sensor-assay potency score (higher = more potent) is reported as -1.19. TAGAAGGAATATCACATCCTAC was tested, and the sensor-assay potency score (higher = more potent) was -0.685. Sequence TTTGCTTTGAAAACGGTCCTGC has a sensor-assay potency score (higher = more potent) of 0.844.

What follows are sequences tested against NFE2L1 in the same assay as above. Settings: shRNA.
For TAAGTCTCCACTGACTGGGGGG, the sensor-assay potency score (higher = more potent) was -0.685. Work on TCGTCCGTTCTCATCTCGCAGC yielded a sensor-assay potency score (higher = more potent) of -1.23. TAAGTATCCACGTCCACCCGTA gave a sensor-assay potency score (higher = more potent) of 0.169. For TTTCGCTTTCTCGCACCCCGTT, the sensor-assay potency score (higher = more potent) was -0.883. With TTGTCCAGGTCTATGCTCTTGG the sensor-assay potency score (higher = more potent) was -0.582. TAATTGTCCAGGTCTATGCTCT gave a sensor-assay potency score (higher = more potent) of -0.487. TTAGCAGCTTTGAATATTGGGC gave a sensor-assay potency score (higher = more potent) of -0.506. Work on TTGAATATTGGGCATCTCCTTT yielded a sensor-assay potency score (higher = more potent) of -0.276. In the case of TTACTCAACACAAGCATTCTAG, the sensor-assay potency score (higher = more potent) is reported as 0.0111. Work on TTATGCTGGAAATGTCTGCTGG yielded a sensor-assay potency score (higher = more potent) of -0.294. TTCCTGTACACTGACCCGCAGT gave a sensor-assay potency score (higher = more potent) of -0.906. For TTGATGATTTTGTCATTGGTGA, the sensor-assay potency score (higher = more potent) was -0.465.

What follows are sequences tested against NFYC in the same assay as above. Settings: shRNA.
TATTGCATCTTTCTGCTGGAGA was tested, and the sensor-assay potency score (higher = more potent) was -0.521. AAATATTGCATCTTTCTGCTGG showed a sensor-assay potency score (higher = more potent) of 0.522. TAAGCGGATATACTGCAGCTGG gave a sensor-assay potency score (higher = more potent) of -0.727. TGTGTTAGTGATGATCTGCTGC was tested, and the sensor-assay potency score (higher = more potent) was 0.227. Work on TCTTGGAACAATATCGATGAGA yielded a sensor-assay potency score (higher = more potent) of -0.931. Sequence ATCTCTTGGAACAATATCGATG has a sensor-assay potency score (higher = more potent) of -1.33. TTGAGTGCCTGATACAGGCTGG showed a sensor-assay potency score (higher = more potent) of -0.146. TAATCTTCTTAATACGAGCCAG gave a sensor-assay potency score (higher = more potent) of -0.951. In the case of TAGCATTGGACACACACTCAAC, the sensor-assay potency score (higher = more potent) is reported as -0.948. TTATCTTCTGTGTGAATCCAGG showed a sensor-assay potency score (higher = more potent) of -0.977. Work on TTGCTGGATCTGGTAGAGCTGC yielded a sensor-assay potency score (higher = more potent) of -1.31. Work on TAGAGCTGCTGTCCATCTGTGA yielded a sensor-assay potency score (higher = more potent) of -0.297.
